High-throughput results as filed in PubChem BioAssay.
In the library only some 21% were active in any assay of this set; here they are far more common.
Pf growth 96h = P. falciparum growth inhibition at 96 hour, primary screen for plastid delayed-death inhibitors; P. falciparum luciferase reporter growth, 96 h; Potency, µM (titrated, usually from 28.7 µM), without a hit: top-dose activity change, negative = inhibition, usual class: inhibitors; actives 6.9% (n = 320,000); further: potency means the concentration at half of the fitted maximal effect; on the % scale 0 is the no-effect control and ±100 the full control effect
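P. falciparum expressing integrated firefly luciferase grown in erythrocytes (2% hematocrit, 0.05% parasitemia final) with compounds for 96 hours at 37 C, 5% CO2. Growth inhibition read as loss of luminescence after adding luciferase detection reagent.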
Shiga toxin inh = inhibitors of Shiga toxin in Vero cells; Vero cells, Shiga toxin protein synthesis inhibition reporter; inhibition, % at 38.7 µM; actives 9.2% (n = 290,000); in the data active means inhibition mostly above about 28%, no sharp cut-off; inactive means mostly below about 43%; further: 0% is about no effect
CHX counter = affects cycloheximide protein synthesis inhibition readout, counter-screen; cell reporter, cycloheximide protein synthesis inhibition counterscreen; AID 2314; max response, %; actives 12% (n = 300,000); in the data active means max response mostly above about 13%, no sharp cut-off; inactive means mostly below about 14%; further: read at 38.3 µM for the half of the compounds with a filed dose; 0% is about no effect
Pf growth 48h = P. falciparum growth inhibition at 48 hours (one generation) | AID 504832 | P. falciparum luciferase growth in erythrocytes, 48 h | actives 5.9% (n = 310,000) | Potency, µM (series often up to 28.7 µM), without a hit: at the highest dose activity change, negative = inhibition, actives largely listed as inhibitors; further: potency means the concentration at half of the fitted maximal effect; on the % scale 0 is the no-effect control and ±100 the full control effect
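Compounds are pin-transferred into medium, infected erythrocytes (2% hematocrit, 0.1% parasitemia final) are added, and plates sit one parasite generation at 37 C in 5% CO2. Detection reagent is then added and luminescence measured.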
The depositor's hits bear a star; ? = inconclusive; · = not tested or not shown; [ ] = dose if it differs, or a comment. Unless noted, the call rests on the fitted dose curve; in most records, active means well fitted inhibition curve with a large enough effect; inconclusive means small, poorly fitted or top-dose-only effect, or another doubt; inactive means no such curve, though single readings can be large or run the other way.

SMILES | Pf growth 96h | Shiga toxin inh | CHX counter | Pf growth 48h
CC1(CC(=O)Nc2ccccc2)NC(=S)N(c2ccccc2)N1 (stereo not drawn) | -9% | 44* | 24* | 13%
Cc1ccc(C2NC(=O)c3c(sc4c3CCN(C)C4)N2)o1 (stereo not drawn) | 3.7µM* | -13 | -2 | ·
COc1ccc(C(=O)NC(=S)N2CCC(C)CC2)cc1Br | ? | 29* | 18* | 87%
CCOC(=O)Cc1c(C)nc(SC)[nH]c1=O | 117% | 35 | -1 | 11%
CCOc1nsc(OCC)n1 | 43% | -5 | -1 | 38%
O=C(Nc1cccnc1)c1ccc(Br)s1 | 32% | 105* | 31* | 49%
CCOC(=O)CNC(=O)c1ccc(SCC)cc1 | 32% | 83* | 37* | 39%
O=P1(O)C=C(c2ccccc2)OC(c2ccccc2)=C1 | -17% | 146* | 67* | 89%
COC(=O)c1cc(Nc2cc(C)c3ccc(O)cc3n2)cc(C(=O)OC)c1 | ? | -15 | 1 | ?
Cc1ccc(C(=O)C[n+]2ccc(Cc3ccccc3)cc2)cc1 | 8.3µM* | 17 | -2 | ?
COCCC(=O)N1CCC(Oc2ccc(C(=O)N3CCCC(CCCO)C3)cc2)CC1 (stereo not drawn) | 3% | -21 | 7 | 13%
COc1cccc(/C=C2\Oc3cc(OCC(=O)N4CCCCC4)ccc3C2=O)c1OC | ? | 45* | 15 | ?
CCOC(=O)C1=C(COC(=O)CCCOc2ccccc2)NC(=O)NC1C (stereo not drawn) | 29% | · | · | ?
CCCCCn1c(=N)n(CC(O)COc2ccccc2OC)c2ccccc21 (stereo not drawn) | ? | -3 | -7 | 4.7µM*
Cc1ccc(N/N=C(\C#N)C(=N)N2CCCCC2)cc1 | -21% | 82* | 46* | 216%
COC(=O)Cc1csc(Nc2ccc(F)c(Cl)c2)n1 | 24% | 30 | 21* | 15%
CNC(=O)N(O)C1N(/N=C/c2ccccc2O)C(=S)SC1(C)C (stereo not drawn) | 63% | 28 | 15* | -9%
Cc1ccc(C)c(OCC(=O)Nc2ccc(C(=O)O)cc2NC(=O)COc2cc(C)ccc2C)c1 | 8% | 21 | 4 | 33%
CSc1ccc(-c2sc(Nc3ccccc3)n[n+]2-c2ccc(F)cc2)cc1 | 35% | 8 | -1 | ?
C/C(=N\NC(=O)c1ccc(CSc2nncn2C)cc1)c1cccs1 | 10% | 107* | 28* | 0%
C#CCOCCOCCOCCNc1nc(N2CCN(C(=O)CCCCCCCCCCNC(=O)[C@H]([C@@H](C)CC)n3cc(CCCCCN)nn3)CC2)nc(N2CCN(C(=O)CCCCCCCCCCNC(=O)[C@H](CO)n3cc(CCCCCN)nn3)CC2)n1 | ? | · | · | 13µM*
Cc1cccc(C(=O)Nc2cccc(C(=O)Nc3cc(C)ccn3)c2)c1 | ? | 9 | 8.5* | 1%
CC(C)(C)c1cc(OC(=O)c2ccccc2F)ccc1O | -16% | 33* | 11 | 5%
CC(Sc1nc(N)cc(N)n1)C(=O)NCCC1=CCCCC1 (stereo not drawn) | -21% | · | · | -3%
O=C(COc1ccccc1F)Nc1ccc2c(c1)OCCO2 | 31% | 103* | 56* | 96%
SMILES | Pf growth 96h | Shiga toxin inh | CHX counter | Pf growth 48h
Cn1cccc1/C=C1\SC(=O)N(c2ccc(O)cc2)C1=O | 149% | 33* | 39* | 120%
COc1ccc(C2/C(=C(/O)c3ccc4c(c3)CC(C)O4)C(=O)C(=O)N2CCCN2CCOCC2)cc1 (stereo not drawn) | 32% | -1 | 19* | 13%
Clc1cccc(Cl)c1/C=N\Nc1nccs1 | 9.3µM* | 2 | 10 | ?
CC(C)(C)c1ccc(NC(=O)C2CCCN(c3cnccn3)C2)cc1 (stereo not drawn) | -19% | 34 | 16* | ?
O=C(COc1ccc2ccccc2c1)N1CCN(C(=O)c2cccnc2)CC1 | ? | -9 | 9 | 0%
COc1cc2c(cc1OC)CN(C(=O)CN1CCN(S(=O)(=O)c3ccc(C)c(C)c3)CC1)CC2 | 13µM* | 13 | -11 | ?
COc1ccc(C(C(=O)NC(C)(C)C)N(C(=O)CCC(=O)Nc2cc(C)on2)c2cccc(C)c2C)cc1 (stereo not drawn) | ? | -5 | -4 | ?
CCN(CC)S(=O)(=O)c1ccc(OC)c(NC(=O)c2cc(=O)[nH]c3ccccc23)c1 | 2% | -6 | 2 | 0%
COc1ccc(OCCCC(=O)NCCc2nc3ccccc3[nH]2)cc1 | 85% | -6 | -3 | ?
NC(=O)c1ccccc1N/C=C/C(=O)c1ccc(F)cc1 | 410% | 98* | 56* | 261%
CCc1ccc(C2=NN(CCC(=O)NC(C)CCc3ccccc3)C(=O)CC2)cc1 (stereo not drawn) | 1% | -18 | -5 | ?
Cc1cc(Br)ccc1SCC(=O)OCC(=O)Nc1ccccc1C#N | 26% | -4 | -3 | 14%
O=C(CCc1nnc(Cc2ccc3c(c2)OCO3)o1)NC(c1ccccn1)C(F)(F)F (stereo not drawn) | ? | 28 | -2 | ?
CC(C)Oc1ccc(CNC2CCOC(C)(C)C2)cc1 (stereo not drawn) | -5% | -17 | 6 | 29%
O=C(Nc1ccc(NC(=O)c2cccnc2Cl)cc1)c1cccc(Cl)c1 | 7% | 40* | 21 | 15%
O=C(NCCCCc1ccccc1)c1ccccc1F | 10% | 19 | 17* | 23%
COC(=O)c1c(C(=O)OC)c(-c2cccc(C)c2)n2c1CS(=O)(=O)C2 | ? | -19 | -4 | ·
CCC(=O)N1N=C(c2cccs2)CC1c1ccc(C)cc1 (stereo not drawn) | ? | -6 | 10 | -15%
